Bioassay records deposited in PubChem by National Center for Advancing Translational Sciences (NCATS).
The list is not random: actives were taken first. Their share in the collection is about 12%.
G9a block: inhibitors of human histone lysine methyltransferase G9a. G9a H3K9 monomethylation, AlphaScreen, 2 h. Potency, µM (series often up to 102 µM), for inactives: top-dose activity, negative = inhibition, actives largely listed as inhibitors. actives 8.8% (n = 350,000). AID 504332; further: on the % scale 0 is the no-effect control and ±100 the full control effect; nearly all actives have a fitted effect of over 75% in size
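Signal arises when biotinylated H3K9 peptide, once monomethylated, bridges streptavidin donor and antibody-captured acceptor beads. Enzyme at 20 nM was preincubated 15 min with test compounds; peptide 500 nM and SAM 20 uM then reacted for 2 h.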
Sfp PPTase inh: Sfp phosphopantetheinyl transferase inhibition; Q9F4F7; Biochemical Sfp PPTase activity, qHTS; Potency, µM, without a hit: largest response in the series, negative = inhibition, most hits filed as inhibitors; actives 3.5% (n = 310,000);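 further: the enzyme is Sfp with the accession as filed and its product quenches rhodamine fluorescence; 0% = enzyme reaction without inhibitor and -100% = no enzyme wells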
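With Hepes-Na pH 7.6 buffer containing 10 mM MgCl2, Sfp (15 nM) modified BHQ-2-YbbR (12.5 uM) using rhodamine-CoA (5 uM). Two reads 30 minutes apart at 525/598 nm yielded each well's rate.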
L3MBTL1 block: L3MBTL1 (human) inhibition; actives 0.66% (n = 230,000); Potency, µM (series often up to 57.1 µM), inactives show top-dose activity, negative = inhibition, actives largely listed as inhibitors; AID 485360; Q9Y468; AlphaScreen L3MBTL1–H3K9me1 peptide binding; further: on the % scale 0 is the no-effect control and ±100 the full control effect; nearly all actives have a fitted effect of over 60% in size
Target sequence (Q9Y468 whole entry, looked up): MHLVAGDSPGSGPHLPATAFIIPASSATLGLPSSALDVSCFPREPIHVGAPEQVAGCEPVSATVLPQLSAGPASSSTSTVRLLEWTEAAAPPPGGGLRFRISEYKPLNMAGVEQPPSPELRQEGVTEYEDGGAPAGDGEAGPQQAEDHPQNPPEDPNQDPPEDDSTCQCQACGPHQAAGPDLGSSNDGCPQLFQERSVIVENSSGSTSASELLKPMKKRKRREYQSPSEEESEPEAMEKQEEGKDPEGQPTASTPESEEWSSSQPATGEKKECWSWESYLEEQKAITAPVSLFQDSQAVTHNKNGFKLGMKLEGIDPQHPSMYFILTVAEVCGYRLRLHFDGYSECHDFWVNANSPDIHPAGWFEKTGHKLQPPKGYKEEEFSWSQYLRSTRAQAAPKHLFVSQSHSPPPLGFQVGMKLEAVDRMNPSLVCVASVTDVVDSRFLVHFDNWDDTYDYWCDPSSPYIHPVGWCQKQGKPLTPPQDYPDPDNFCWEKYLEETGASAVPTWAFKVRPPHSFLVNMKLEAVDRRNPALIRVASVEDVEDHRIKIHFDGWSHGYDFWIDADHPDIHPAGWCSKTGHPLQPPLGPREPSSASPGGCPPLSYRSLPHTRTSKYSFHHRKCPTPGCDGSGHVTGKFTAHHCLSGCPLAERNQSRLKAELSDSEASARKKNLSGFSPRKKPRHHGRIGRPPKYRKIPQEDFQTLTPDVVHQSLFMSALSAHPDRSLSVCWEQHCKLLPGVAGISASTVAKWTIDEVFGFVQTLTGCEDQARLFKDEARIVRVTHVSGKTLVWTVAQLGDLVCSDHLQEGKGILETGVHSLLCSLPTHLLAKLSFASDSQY
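AlphaScreen assay: L3MBTL1 (50 nM final) was preincubated 30 min at room temperature with biotinylated H3(1-15)K9me1 peptide (75 nM final), then 30 min with library compounds; streptavidin donor and nickel chelate acceptor beads (10 ug/mL final) added, 30 min dark.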
BAZ2B block: BAZ2B (human) inhibition; Q9UIF8; AlphaScreen BAZ2B-H3K14Ac peptide displacement; Potency, µM (highest dose often 114 µM), for inactives: top-dose activity change, negative = inhibition, most hits filed as inhibitors; actives 4.4% (n = 360,000); further: on the % scale 0 is the no-effect control and ±100 the full control effect; nearly all actives have a fitted effect of over 60% in size
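BAZ2B (50 nM) with biotin-H3(5-23)K14Ac peptide (50 nM) in PBS pH 7.4, 0.01% Tween-20, preformed 30 min, then compound 30 min at room temperature; top concentration 110uM. AlphaScreen streptavidin donor/nickel chelate acceptor beads (10 ug/mL final), 20 min dark, signal read.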
HP1b chromo inh: HP1-beta chromodomain-methylated histone interaction inhibition; Potency, µM (series often up to 114 µM), without a hit: at the top dose activity change, negative = inhibition, hits mostly inhibitors; P83916; actives 0.56% (n = 390,000); AID 540317; AlphaScreen HP1-beta / biotin-H3K9me3 peptide binding; further: nearly all actives have a fitted effect of over 70% in size
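Compound inhibition of the preformed complex between 50 nM HP1-beta and 50 nM biotinylated H3K9me3 peptide was read by AlphaScreen. Buffer was PBS pH 7.4 with 0.01% Tween-20. Incubations ran 30 min at room temperature, with 10 ug/mL donor/acceptor beads.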
JMJD2A Tudor: blocks the human JMJD2A Tudor domain | Potency, µM (top dose mostly 114 µM), inactives show at the highest dose activity change, negative = inhibition, most hits filed as inhibitors | O75164 | actives 4.4% (n = 390,000) | AlphaScreen JMJD2A-Tudor / H3K4me3 peptide binding | AID 504339; further: on the % scale 0 is the no-effect control and ±100 the full control effect; nearly all actives have a fitted effect of over 50% in size
* hit, by the source's call; [ ] = dose if it differs, or a comment. The call rests on the fitted dose curve; in most records, active means well fitted curve in the direction sought with a large enough effect; inconclusive means small, poorly fitted or top-dose-only effect, or another doubt; inactive means no such curve, though single readings can be large; an effect the other way counts as inactive or inconclusive. Potency means the concentration at half of the fitted maximal effect.

What do the screens show for `Cc1noc(C)c1-c1ccc2ncnc(NCc3ccc(Br)cc3)c2c1`?
Sfp PPTase inh: 4%; JMJD2A Tudor: -28%

What do the screens show for `CN(C)CCn1c(=N)n(CC(O)c2ccc(Cl)c(Cl)c2)c2ccccc21` (centres undefined)?
G9a block: 45µM*; Sfp PPTase inh: 9%; L3MBTL1 block: 6%; BAZ2B block: -8%; HP1b chromo inh: 14%; JMJD2A Tudor: -15%

What do the screens show for `Cc1ccc(C)c(SCC(=O)OCC(=O)c2ccco2)c1`?
G9a block: inconclusive; Sfp PPTase inh: -4%; L3MBTL1 block: inconclusive; BAZ2B block: 50µM*; HP1b chromo inh: inconclusive; JMJD2A Tudor: 79µM*

How did COc1cc(/C=C2/SC(N)=NC2=O)ccc1Oc1ccc([N+](=O)[O-])cc1[N+](=O)[O-] do in these assays?
G9a block: 0%[59 µM]; Sfp PPTase inh: -10%; L3MBTL1 block: -12%; BAZ2B block: 7%; HP1b chromo inh: 44%; JMJD2A Tudor: -8%

How did CCCCOC(=O)c1ccc(NC(=O)Cc2coc3c(C)c(C)ccc23)cc1 do in these assays?
G9a block: -3%[59 µM]; BAZ2B block: -18%; HP1b chromo inh: 41%; JMJD2A Tudor: -16%

What do the screens show for `COc1ccccc1NC(=O)CCN1C(=O)c2ccccc2C1=O`?
G9a block: 79µM*; Sfp PPTase inh: 1%; BAZ2B block: 3%; HP1b chromo inh: 24%; JMJD2A Tudor: 1%

What do the screens show for `Cc1[nH]c(=O)[nH]c1C(=O)CCCCC(=O)OCC(=O)Nc1ccccn1`?
G9a block: 1.6µM*; Sfp PPTase inh: 6%; L3MBTL1 block: 0.71µM*; BAZ2B block: 0.89µM*; HP1b chromo inh: -96%; JMJD2A Tudor: 0.79µM*

Results for CCCc1nn2c(=O)cc(COC(=O)c3cccc(NC(=O)CCc4ccccc4)c3)nc2s1 ?
G9a block: 15%[59 µM]; BAZ2B block: -8%; HP1b chromo inh: 40%; JMJD2A Tudor: -21%

What do the screens show for `Cc1ccc(C)c(COc2coc(CN3CCN(C(=O)c4ccco4)CC3)cc2=O)c1`?
G9a block: -24%; L3MBTL1 block: -11%; BAZ2B block: 25%; HP1b chromo inh: 19%; JMJD2A Tudor: -10%

Results for N#CC1=C(N)Oc2cc(O)ccc2C1c1cccs1 (centres undefined) ?
G9a block: 56µM*; Sfp PPTase inh: inconclusive; L3MBTL1 block: 5%; BAZ2B block: -3%; HP1b chromo inh: 28%; JMJD2A Tudor: -3%

How did c1ccc2[nH]c(CN3CCCCCC3)nc2c1 do in these assays?
G9a block: 28µM*; Sfp PPTase inh: -2%; L3MBTL1 block: 6%; BAZ2B block: -15%; HP1b chromo inh: 25%; JMJD2A Tudor: -16%

How did O=C(Nc1ccc(Br)c2ccccc12)c1ccc2ccccc2c1O do in these assays?
G9a block: 28µM*; Sfp PPTase inh: -3%; L3MBTL1 block: 0%; BAZ2B block: 28µM*; HP1b chromo inh: inconclusive; JMJD2A Tudor: inconclusive

How did CCC(C(=O)Nc1ccon1)c1ccccc1 (centres undefined) do in these assays?
G9a block: 15%; Sfp PPTase inh: 15%; BAZ2B block: -3%; HP1b chromo inh: 45%; JMJD2A Tudor: -5%

Results for CCC(=O)Nc1ccc(N2CCOCC2)c(S(=O)(=O)Nc2ccc(Cl)cc2)c1 ?
G9a block: inconclusive; L3MBTL1 block: -7%; BAZ2B block: 3%; HP1b chromo inh: inconclusive; JMJD2A Tudor: 79µM*

What do the screens show for `CC(=O)c1cccc(Nc2ccc3cc(S(=O)(=O)N4CCCC4)ccc3n2)c1`?
G9a block: inconclusive; BAZ2B block: 3%; HP1b chromo inh: 55%; JMJD2A Tudor: 1%

What do the screens show for `Cn1cccc1/C=C1\CC(C(C)(C)C)C/C(=C\c2cccn2C)C1=O` (centres undefined)?
G9a block: inconclusive; Sfp PPTase inh: -27%; BAZ2B block: 28µM*; HP1b chromo inh: inconclusive; JMJD2A Tudor: 40µM*

How did COc1ccc(NC(=O)C(=O)NCC2(c3ccccc3)CCCC2)c(OC)c1 do in these assays?
G9a block: 1%[59 µM]; BAZ2B block: 3%; HP1b chromo inh: 33%; JMJD2A Tudor: -18%

Results for O=C(Cc1ccccc1)Nc1nc2ccc(Cl)cc2c2nc(-c3ccco3)nn12 ?
G9a block: 7%[59 µM]; Sfp PPTase inh: -18%

How did Cc1ccc(NC(=O)CCC(=O)OCc2ccc(Br)cc2)cc1 do in these assays?
G9a block: 14%[59 µM]; Sfp PPTase inh: 4%; L3MBTL1 block: 11%; BAZ2B block: -1%; HP1b chromo inh: 17%; JMJD2A Tudor: 79µM*

Results for O=C(Nc1cccc(F)c1)c1ccc(-c2ccccc2C(F)(F)F)o1 ?
G9a block: 45µM*; Sfp PPTase inh: -13%; L3MBTL1 block: 17%; BAZ2B block: 2%

How did O=C1COc2ccc(C(=O)CSc3nnc(Cc4cccs4)n3-c3ccccc3)cc2N1 do in these assays?
G9a block: 79µM*; Sfp PPTase inh: -21%; BAZ2B block: 2%; HP1b chromo inh: 18%; JMJD2A Tudor: 3%[57.1 µM]

How did CCOc1cc(N2CCOCC2)c(OCC)cc1NC(=O)COC(=O)[C@@H]1CCCN1S(=O)(=O)c1ccccc1F do in these assays?
G9a block: 45µM*; Sfp PPTase inh: -29%; L3MBTL1 block: -14%; BAZ2B block: inconclusive; HP1b chromo inh: 5%; JMJD2A Tudor: -30%

Results for CC(=O)O[C@H]1C[C@@]2(O)[C@@H](OC(=O)c3ccccc3)C3[C@@](C)([C@@H](O)C[C@H]4OC[C@@]34OC(C)=O)[C@@H](O)[C@H](OC(C)=O)C(=C1C)C2(C)C (some centres undefined) ?
G9a block: -7%[12.7 µM]; Sfp PPTase inh: 22%; BAZ2B block: -23%; HP1b chromo inh: 7%; JMJD2A Tudor: -24%

Results for CCc1ccc(C(=O)CSC2=C(C#N)C(c3ccco3)C(C(C)=O)=C(C)N2)cc1 (centres undefined) ?
G9a block: 40µM*; Sfp PPTase inh: 56µM*; L3MBTL1 block: -20%; BAZ2B block: -3%[57.1 µM]; HP1b chromo inh: 49%; JMJD2A Tudor: -10%

How did Cc1ccc(Nc2nc(N3CCOCC3)nc(N3CCOCC3)n2)cc1 do in these assays?
Sfp PPTase inh: 5%; L3MBTL1 block: -1%; BAZ2B block: 2%; HP1b chromo inh: 20%; JMJD2A Tudor: -14%

Results for CCOC(=O)N1CCN(C(=O)CCn2c(=S)[nH]c3ccccc3c2=O)CC1 ?
G9a block: inconclusive; Sfp PPTase inh: 3%; BAZ2B block: -5%; HP1b chromo inh: 30%; JMJD2A Tudor: -12%

What do the screens show for `COc1ccc(C[C@@H](NS(=O)(=O)c2ccc(C(=O)O)cc2)C(=O)O)cc1`?
G9a block: -15%[12.7 µM]; Sfp PPTase inh: 10%; L3MBTL1 block: 1%; BAZ2B block: -4%; JMJD2A Tudor: -8%

Results for O=C(COC(=O)c1ccc(F)cc1F)NC1CC1 ?
G9a block: 3%; Sfp PPTase inh: 0%; L3MBTL1 block: -27%; BAZ2B block: -2%; HP1b chromo inh: 14%; JMJD2A Tudor: -12%

How did CCN1CCc2c(sc(NC(=O)c3ccc(S(=O)(=O)N4CCOCC4)cc3)c2C(N)=O)C1 do in these assays?
G9a block: 56µM*; Sfp PPTase inh: -5%; L3MBTL1 block: -2%; BAZ2B block: -4%; HP1b chromo inh: 26%; JMJD2A Tudor: -17%
